PubChem BioAssay
The source made the active and inactive calls.

Tests used:
[1] = binders of probe aFSTL3 on microarray, primary screen, stem cell growth factor project, biochemical, small-molecule microarray, fluorescence 635/667 (AID 1064); conditions: higher = more signal;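 note: measures binding of the biotinylated anti-FSTL3 antibody to printed compounds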
[2] = binders from COS7 lysate, DM2A8 probe, primary screen, torsin A project, cell lysate, small-molecule microarray, fluorescence 635/667 (AID 1065); conditions: higher = more signal, COS7 lysate expressing mutant human TOR1A
[3] = binders of probe aFGF2 on microarray, primary screen, stem cell growth factor project, biochemical, small-molecule microarray, fluorescence 635/667 (AID 1067); conditions: higher = more signal;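 note: measures binding of biotinylated aFGF2 protein to printed compounds on slides; z-score merges feature fluorescence and signal-to-noise across triplicate slides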
[4] = binders of probe aFGF10 on microarray, primary screen, stem cell growth factor project, biochemical, small-molecule microarray, fluorescence 635/667 (AID 1071); conditions: higher = more signal;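 note: score merges 667 nm spot intensity and signal to noise from triplicate slides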
[5] = target: Neurogenic locus notch homolog protein 2 (Homo sapiens) (UniProt Q04721); assay: Notch2 binders on small-molecule microarrays, primary screen, biochemical, small-molecule microarray, 635 nm fluorescence, stem cell growth factors (AID 1073); conditions: Notch2 binding, higher = more signal
Neurogenic locus notch homolog protein 2 (Homo sapiens), sequence (Q04721 whole entry, looked up, canonical isoform): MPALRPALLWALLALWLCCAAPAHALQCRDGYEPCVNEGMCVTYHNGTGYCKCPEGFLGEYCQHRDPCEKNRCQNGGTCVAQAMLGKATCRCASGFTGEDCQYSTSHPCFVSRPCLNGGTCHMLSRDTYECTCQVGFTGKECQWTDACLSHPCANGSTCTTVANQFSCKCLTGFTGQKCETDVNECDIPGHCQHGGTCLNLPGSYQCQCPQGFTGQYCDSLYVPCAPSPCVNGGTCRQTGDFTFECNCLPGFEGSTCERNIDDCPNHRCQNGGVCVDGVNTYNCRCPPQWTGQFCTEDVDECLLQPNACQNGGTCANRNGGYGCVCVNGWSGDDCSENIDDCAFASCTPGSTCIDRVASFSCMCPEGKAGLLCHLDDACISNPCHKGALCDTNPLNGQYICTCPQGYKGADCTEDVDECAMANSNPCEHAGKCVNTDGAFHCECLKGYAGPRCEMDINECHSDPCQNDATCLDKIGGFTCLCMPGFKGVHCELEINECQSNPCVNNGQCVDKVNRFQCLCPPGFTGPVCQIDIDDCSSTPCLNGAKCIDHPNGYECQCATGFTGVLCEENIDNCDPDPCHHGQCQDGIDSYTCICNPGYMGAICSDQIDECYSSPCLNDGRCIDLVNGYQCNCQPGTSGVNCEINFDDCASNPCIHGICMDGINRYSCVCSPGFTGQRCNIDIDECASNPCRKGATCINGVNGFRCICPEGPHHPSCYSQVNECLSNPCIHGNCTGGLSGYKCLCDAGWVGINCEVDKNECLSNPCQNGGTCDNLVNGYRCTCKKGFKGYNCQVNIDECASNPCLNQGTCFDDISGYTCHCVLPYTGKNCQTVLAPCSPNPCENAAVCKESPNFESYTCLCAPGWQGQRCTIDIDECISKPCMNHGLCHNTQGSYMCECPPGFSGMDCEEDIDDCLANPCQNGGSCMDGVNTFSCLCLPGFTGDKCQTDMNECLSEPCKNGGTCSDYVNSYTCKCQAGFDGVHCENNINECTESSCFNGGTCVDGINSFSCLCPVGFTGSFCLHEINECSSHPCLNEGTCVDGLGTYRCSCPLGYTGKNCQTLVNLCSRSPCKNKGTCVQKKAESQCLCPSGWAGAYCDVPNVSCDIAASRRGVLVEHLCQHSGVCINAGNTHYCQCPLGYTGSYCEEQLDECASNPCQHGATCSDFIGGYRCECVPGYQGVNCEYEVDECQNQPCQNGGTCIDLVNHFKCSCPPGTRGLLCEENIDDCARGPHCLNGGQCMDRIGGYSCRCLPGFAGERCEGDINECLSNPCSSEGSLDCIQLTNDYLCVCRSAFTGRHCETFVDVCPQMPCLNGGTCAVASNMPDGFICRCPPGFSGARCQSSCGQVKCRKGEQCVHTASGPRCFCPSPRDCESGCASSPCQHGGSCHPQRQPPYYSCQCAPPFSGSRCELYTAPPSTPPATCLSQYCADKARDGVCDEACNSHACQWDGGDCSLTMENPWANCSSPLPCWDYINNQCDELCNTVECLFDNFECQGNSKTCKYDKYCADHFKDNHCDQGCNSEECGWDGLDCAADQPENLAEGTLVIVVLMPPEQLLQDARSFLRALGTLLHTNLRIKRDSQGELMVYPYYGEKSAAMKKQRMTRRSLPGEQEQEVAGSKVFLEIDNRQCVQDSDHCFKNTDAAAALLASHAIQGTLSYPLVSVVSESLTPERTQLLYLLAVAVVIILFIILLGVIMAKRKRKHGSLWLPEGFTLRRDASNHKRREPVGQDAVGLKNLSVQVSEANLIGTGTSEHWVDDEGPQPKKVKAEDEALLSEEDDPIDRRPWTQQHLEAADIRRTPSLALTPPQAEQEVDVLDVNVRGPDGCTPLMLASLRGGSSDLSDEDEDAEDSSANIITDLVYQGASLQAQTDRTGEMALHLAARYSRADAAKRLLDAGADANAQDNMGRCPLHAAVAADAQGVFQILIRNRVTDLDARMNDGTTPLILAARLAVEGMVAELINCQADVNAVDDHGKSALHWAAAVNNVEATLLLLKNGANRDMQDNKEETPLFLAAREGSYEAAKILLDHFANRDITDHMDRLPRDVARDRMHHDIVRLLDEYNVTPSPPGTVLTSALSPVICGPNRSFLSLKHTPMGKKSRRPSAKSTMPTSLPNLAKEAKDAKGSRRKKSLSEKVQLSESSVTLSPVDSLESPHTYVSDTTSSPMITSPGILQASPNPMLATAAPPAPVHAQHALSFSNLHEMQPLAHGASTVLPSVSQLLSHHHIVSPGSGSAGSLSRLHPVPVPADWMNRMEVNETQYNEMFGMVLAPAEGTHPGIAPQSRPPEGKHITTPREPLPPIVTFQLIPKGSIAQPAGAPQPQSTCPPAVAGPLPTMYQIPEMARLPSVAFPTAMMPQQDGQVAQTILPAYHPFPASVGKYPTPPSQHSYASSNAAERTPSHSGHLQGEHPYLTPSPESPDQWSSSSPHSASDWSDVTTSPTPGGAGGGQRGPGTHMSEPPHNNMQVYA

[6] = target: Pro-neuregulin-1, membrane-bound isoform (Homo sapiens) (UniProt Q02297); assay: NRG1 binders on small-molecule microarrays, primary screen, psychiatric disease protein project, biochemical, small-molecule microarray, fluorescence 635/667 (AID 1075); conditions: NRG1 binding, 635 nm fluorescence, higher = more signal;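 note: score combines 667 nm spot fluorescence with signal to noise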
Pro-neuregulin-1, membrane-bound isoform (Homo sapiens), sequence (Q02297 whole entry, looked up, the tested form may be a part, canonical isoform): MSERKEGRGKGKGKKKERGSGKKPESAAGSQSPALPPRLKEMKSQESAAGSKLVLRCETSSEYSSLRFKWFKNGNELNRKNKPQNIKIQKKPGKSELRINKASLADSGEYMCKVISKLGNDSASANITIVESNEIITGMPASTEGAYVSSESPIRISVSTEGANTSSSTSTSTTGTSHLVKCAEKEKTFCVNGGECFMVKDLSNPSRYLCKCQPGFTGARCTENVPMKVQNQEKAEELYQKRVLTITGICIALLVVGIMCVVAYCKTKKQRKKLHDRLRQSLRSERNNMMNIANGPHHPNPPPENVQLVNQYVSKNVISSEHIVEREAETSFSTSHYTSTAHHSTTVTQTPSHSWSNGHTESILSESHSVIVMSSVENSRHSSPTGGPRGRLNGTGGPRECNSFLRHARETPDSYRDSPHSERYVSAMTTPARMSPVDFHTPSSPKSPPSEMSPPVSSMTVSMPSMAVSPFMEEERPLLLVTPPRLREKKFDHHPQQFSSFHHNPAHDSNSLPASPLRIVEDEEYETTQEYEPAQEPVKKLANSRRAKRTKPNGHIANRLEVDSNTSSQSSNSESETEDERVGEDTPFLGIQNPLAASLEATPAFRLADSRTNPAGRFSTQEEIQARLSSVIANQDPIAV

[7] = tested on: Neuregulin-1 EGF-like domain; assay: binders of neuregulin-1 EGF-like domain, primary screen, biochemical, small-molecule microarray, 635 nm fluorescence (AID 1081); conditions: small-molecule microarray binding, higher = more signal;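 note: binding of the protein to compounds printed on small-molecule microarray slides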
[8] = FRG1 promoter luciferase signal modulators, primary screen, FRG1 inhibition for FSHD, cell-based, C2C12 myotubes, firefly/Renilla luciferase, luminescence (AID 1084); conditions: higher = more signal, called active from +8 up or from −8 down
[9] = binders of probe aFST on microarray, primary screen, stem cell growth factor project, biochemical, small-molecule microarray, fluorescence 635/667 (AID 1086); conditions: higher = more signal;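 note: score merges 667 nm fluorescence with signal-to-noise of each printed compound spot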
[10] = binders of probe aHhip on microarray, primary screen, stem cell growth factor project, biochemical, small-molecule microarray, fluorescence 635/667 (AID 1087); conditions: higher = more signal;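 note: score merges spot fluorescence at 667nm with spot signal to noise ratio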
[11] = tested on: PRMT1 (protein arginine N-methyltransferase 1); assay: PRMT1 binders on small-molecule microarrays, primary screen, biochemical, small-molecule microarray, 635 nm fluorescence (AID 1088); conditions: small-molecule microarray binding, higher = more signal;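 note: binding of Prmt1 protein to compounds spotted on small-molecule microarray slides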
[12] = yeast growth modulation, basal conditions, primary screen, YJM789 clinical isolate, OD600, 24 h (AID 1089);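 note: growth of clinical yeast isolate S. cerevisiae YJM 789 seeded 1000 cells per well; test concentration not given here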; conditions: S. cerevisiae YJM789 growth, higher = more signal, called active from +8 up or from −8 down
[13] = fission yeast growth modulation, primary screen, strain 972, OD600, 24 h, no modulator (AID 1090);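 note: basal condition with compound alone and no growth modifier present; test concentration not given here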; conditions: S. pombe 972 growth, higher = more signal, called active from +8 up or from −8 down
[14] = S. cerevisiae growth modulation with rapamycin, primary screen, strain BY4716, OD600, 96 h (AID 1091); conditions: higher = more signal, called active from +8 up or from −8 down; note: test concentration not given here
[15] = target: Torsin-1A-interacting protein 2 (Homo sapiens) (UniProt Q8NFQ8); assay: LULL1 binders on small-molecule microarray, primary screen, cell lysate, human LULL1 lysate, 635/667 nm fluorescence (AID 1092); conditions: hLULL1 lysate binding, 635 nm fluorescence, higher = more signal;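 note: probe is lysate of COS7 cells overexpressing human LULL1; score merges per-feature 667 nm fluorescence with signal-to-noise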
Torsin-1A-interacting protein 2 (Homo sapiens), sequence (Q8NFQ8 whole entry, looked up): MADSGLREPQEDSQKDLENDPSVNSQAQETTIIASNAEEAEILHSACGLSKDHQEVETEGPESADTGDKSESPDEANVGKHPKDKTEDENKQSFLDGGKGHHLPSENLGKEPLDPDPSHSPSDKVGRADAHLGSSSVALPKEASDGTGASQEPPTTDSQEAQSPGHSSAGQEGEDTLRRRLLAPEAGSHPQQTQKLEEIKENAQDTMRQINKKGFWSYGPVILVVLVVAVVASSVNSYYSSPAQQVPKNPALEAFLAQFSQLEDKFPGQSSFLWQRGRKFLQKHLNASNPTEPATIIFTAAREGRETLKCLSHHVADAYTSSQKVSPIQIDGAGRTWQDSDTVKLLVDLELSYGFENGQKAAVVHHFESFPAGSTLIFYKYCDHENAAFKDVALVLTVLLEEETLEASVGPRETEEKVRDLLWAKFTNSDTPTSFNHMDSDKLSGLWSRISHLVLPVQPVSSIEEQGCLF

[16] = E. coli growth modulation, two-sided OD650, primary screen, E. coli filamentation project, strain DRC41, 24 h (AID 1093); conditions: OD650, 24 h, higher = more signal, called active from +8 up or from −8 down;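 note: MC1000 strain lacking acrAB efflux and sulA so SOS filamentation is blocked; test concentration not given here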
[17] = small-molecule microarray binders of probe aLefty2, primary screen, biochemical, biotinylated probe, 635/667 nm fluorescence (AID 1094); conditions: higher = more signal;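 note: score merges spot fluorescence near 667 nm with spot signal-to-noise ratio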
[18] = tested on: Noggin (protein binding on small-molecule microarray); assay: Noggin binders on small-molecule microarray, primary screen, biochemical, 635/667 nm fluorescence (AID 1095); conditions: 635 nm fluorescence, higher = more signal;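 note: score merges 667 nm feature fluorescence with signal to noise over triplicate slides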
[19] = target: Neurogenic locus notch homolog protein 3 (Homo sapiens) (UniProt Q9UM47); assay: NOTCH3 binders on small-molecule microarray, primary screen, biochemical, 635/667 nm fluorescence (AID 1096); conditions: NOTCH3 binding, 635 nm fluorescence, higher = more signal
[20] = small-molecule microarray binders of probe aEGFR, primary screen, biochemical, biotinylated probe, 635/667 nm fluorescence (AID 1097); conditions: higher = more signal;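 note: probe is a biotinylated anti-EGFR antibody binding compounds printed on slides; score combines fluorescence near 667 nm and signal to noise of each spot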

| Structure (SMILES) | composite z-score [1] | composite z-score [2] | composite z-score [3] | composite z-score [4] | composite z-score [5] | composite z-score [6] | composite z-score [7] | z-score [8] | composite z-score [9] | composite z-score [10] | composite z-score [11] | z-score [12] | z-score [13] | z-score [14] | composite z-score [15] | z-score [16] | composite z-score [17] | composite z-score [18] | composite z-score [19] | composite z-score [20] |
| --- | --- | --- | --- | --- | --- | --- | --- | --- | --- | --- | --- | --- | --- | --- | --- | --- | --- | --- | --- | --- |
| C=C(COC)/C(=C/C[C@@H](OC(=O)c1ccncc1)c1ccc(OCCO)cc1)c1cnc2ccccc2c1 | -0.0384 | 0.651 | 0.124 | 1.15 | 1.74 | -0.578 | 1.2 | -1.73 (inactive) | 0.28 | -0.0994 | 1.54 | -2.16 (inactive) | -1.05 (inactive) | -0.263 (inactive) | 2.55 | 1.12 (inactive) | -0.0802 | 1.54 | 1.01 | -0.0531 |
| C=C(CCCC)/C(=C/C[C@@H](OC(C)=O)c1ccc(CO)o1)c1cc(C(=O)OC)ccc1OC | -0.557 | 0.273 | -0.0985 | 0.866 | 0.621 | 1.01 | 1.28 | -0.129 (inactive) | 0.435 | 0.0826 | 1.57 | 0.562 (inactive) | -0.911 (inactive) | 0.28 (inactive) | 2.75 | -0.12 (inactive) | -0.134 | 1.44 | 1.06 | 0.021 |
| O=C1OC[C@@H](c2ccccc2)N2CC(/C=C/c3ccccc3)=CC12 (stereo not given in full) | 0.528 | -0.477 | -0.222 | -0.77 | -1.18 | -0.586 | 0.219 | -0.639 (inactive) | -1.31 | -0.268 | -1.07 | 0.0482 (inactive) | -1.27 (inactive) | 0.321 (inactive) | -0.79 | 0.701 (inactive) | -0.158 | -1.37 | -0.0841 | -0.425 |
| CO[C@H]1O[C@H](CO)[C@@H](OC(=O)Nc2ccccc2-c2ccccc2)[C@H](OC(=O)Nc2ccc3c(c2)OCO3)[C@@H]1OC(=O)Nc1ccc2c(c1)OCO2 | 0.0632 | 0.291 | 0.0826 | 0.733 | 1.44 | 1.62 | 1.4 | 5.64 (inactive) | 1.2 | 0.141 | 1.53 | 2.06 (inactive) | 0.798 (inactive) | 6.35 (inactive) | 3.16 | 0.0976 (inactive) | -0.0269 | 0.91 | 1.07 | -0.0177 |
| O=C1NC(=O)C2C1C=CC(C(O)c1ccc3c(c1)OCO3)N2Nc1ccccn1 (stereo not given) | -0.0049 | 0.0415 | 0.271 | 0.204 | 0.994 | 1.91 | 1.16 | -0.653 (inactive) | 0.364 | 0.0274 | 0.227 | -0.976 (inactive) | 1.02 (inactive) | -0.939 (inactive) | 2.78 | -0.541 (inactive) | 0.0787 | 0.233 | 0.552 | -0.0999 |
